PubChem BioAssay (NCATS)
Records with an inconclusive call do not appear. Calls of active or inactive are those of the source. Calls come from the whole dose curve; as a rule, active = well fitted activation curve with a large enough effect; inconclusive = small, poorly fitted or top-dose-only effect; inactive = flat fitted curve, though single readings scatter.

biological target: D(1A) dopamine receptor (Homo sapiens) (UniProt P21728); assay: HTS Assay for Allosteric Agonists of the Human D1 Dopamine Receptor: Primary Screen for Agonists (AID 488981); settings: Inducible HEK293 T-REx D1 cells, calcium-flux fluorescence, 180 s kinetic; series mostly up to 41.8 µM; activation: at the top concentration; for activation: 0% is about no effect
Sequence (P21728 whole entry, looked up): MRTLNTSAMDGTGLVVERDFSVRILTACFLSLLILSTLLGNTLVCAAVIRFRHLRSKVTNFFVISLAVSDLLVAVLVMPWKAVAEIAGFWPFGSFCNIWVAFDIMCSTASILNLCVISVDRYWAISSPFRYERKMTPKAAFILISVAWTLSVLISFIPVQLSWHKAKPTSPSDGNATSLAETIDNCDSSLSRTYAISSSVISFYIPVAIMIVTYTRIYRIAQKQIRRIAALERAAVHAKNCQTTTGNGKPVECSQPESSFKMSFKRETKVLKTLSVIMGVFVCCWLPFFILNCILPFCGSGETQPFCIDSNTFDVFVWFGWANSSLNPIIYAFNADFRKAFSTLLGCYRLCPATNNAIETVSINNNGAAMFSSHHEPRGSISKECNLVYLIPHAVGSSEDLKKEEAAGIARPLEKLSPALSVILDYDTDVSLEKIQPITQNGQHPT
Source text: Dopamine receptors (DARs) are involved in the etiology and/or therapy of a number of neuropsychiatric and endocrine disorders. For instance, all receptor-based antiparkinsonian drugs work via stimulating the […] DAR subtype whereas all FDA-approved antipsychotic agents are antagonists of this receptor. […] There are three different types of allosteric modulators that we are seeking, two of which will stimulate or augment receptor signaling, allosteric agonists and potentiators, while the third, allosteric antagonists, will attenuate receptor signaling. The present primary screening assay measures compound agonism by tracking calcium flux in a […], inducible Hek293 Trex D1 cell line.
Freshly passaged cells are plated in 1536 well black, clear bottom plates at a density of 4000 cells/well in 3 ul of complete media containing 1x tetracycline inducer. After an overnight incubation at 30 C in 5% CO2, cells are loaded with 2 ul of the no wash Calcium Assay Kit (ABD Bioquest) and incubated at room temperature for 30 to 90 minutes. A 10 cycle (1 second/cycle) baseline measurement is taken and then the FDSS online 1536 pintool delivers 23 nl of compound library (as well as dopamine controls) to the plate. The plate is measured for kinetically at 1 cycle/sec for 180 seconds and is considered to be the agonist portion of the assay (eg, compounds which activate a positive calcium response during this portion are flagged as potential agonists). Following the 180 second read, 1 ul of an EC20 of dopamine is delivered by an onboard pipette head. Measurements are taken kinetically for an additional 180 seconds.
Potency is the fitted concentration of half-maximal effect.

Compound	activation	Potency
N#C/C(=C\c1ccc(O)c(O)c1)C(=O)NCCCc1ccccc1	18.5% (inactive)	
O=C1O/C(=C/Br)CCC1c1cccc2ccccc12 (stereo not given)	2.86% (inactive)	
C[N+]1(C)C2CC(OC(=O)[C@H](CO)c3ccccc3)CC1C1OC12 (stereo not given in full)		inactive
CCCCCC(O)c1cccc(OCc2ccc3ccccc3n2)c1 (stereo not given)	21% (inactive)	
O=C(O)CC1CC(c2ccccc2)=NO1 (stereo not given)	-0.476% (inactive)	
N#C/C(=C\c1ccc(-c2cc(Cl)ccc2Cl)o1)C(=O)Nc1cccc2ncccc12	5.87% (inactive)	
CCCCCCCCCCCCCCCCCC(=O)NCC(COP(=O)([O-])OCC[N+](C)(C)C)OCC (stereo not given)		10 µM (active)
Cc1ccccc1CNc1ncnc2c1ncn2C1OC(CO)C(O)C1O (stereo not given)	-1.37% (inactive)	
CCNC(=O)[C@H]1O[C@@H](n2cnc3c(N)nc(NCCc4ccc(CCC(=O)O)cc4)nc32)[C@H](O)[C@@H]1O	-0.423% (inactive)	
CC(C)(C=O)Cc1cc(C(C)(C)C)c(O)c(C(C)(C)C)c1	24.6% (inactive)	
CN1CCc2cccc3c2C1Cc1ccc(O)c(O)c1-3 (stereo not given)	3.12% (inactive)	
Clc1ccc(N2CCN(Cc3cc4ccccn4n3)CC2)cc1	-1.22% (inactive)	
O=C1NC(=O)/C(=C/c2ccc3nccnc3c2)S1	-1.22% (inactive)	
Nc1nc(Cl)nc2c1ncn2[C@@H]1O[C@H](COP(=O)(O)OP(=O)(O)OP(=O)(O)O)[C@@H](O)[C@H]1O		0.891 µM (active)
CO/S(=N\S(=O)(=O)c1ccc(Cl)cc1)c1ccc([N+](=O)[O-])cc1 (stereo not given)	0.0529% (inactive)	
CNC(=O)[C@H]1O[C@@H](n2cnc3c(NCc4cccc(I)c4)ncnc32)[C@H](O)[C@@H]1O	0.476% (inactive)	
CSc1nc(N)c2ncn([C@@H]3O[C@H](COP(=O)(O)OP(=O)(O)OP(=O)(O)O)[C@@H](O)[C@H]3O)c2n1		1.58 µM (active)
CN1CCc2cc(NC(=O)Nc3cccnc3)ccc21	0.688% (inactive)	
c1ccc(-c2ccccn2)nc1	-1.22% (inactive)	
CC1CN(S(=O)(=O)c2cccc3cnccc23)CCN1 (stereo not given)	2.06% (inactive)	

Compound	activation	Potency
Cc1nc2sccn2c(=O)c1CCN1CCC(=C(c2ccccc2)c2ccc(F)cc2)CC1	1.22% (inactive)	
CCOC(=O)C1=C(C)NC(C)=C(C(=O)OCC)C1c1c(F)c(F)c(F)c(F)c1F	2.54% (inactive)	
CC(C)Cc1ccc([C@H](C)C(=O)O)cc1	-0.423% (inactive)	
O=[N+]([O-])c1ccc(CSc2ncnc3c2ncn3[C@@H]2O[C@H](CO)[C@@H](O)[C@H]2O)cc1	-1.22% (inactive)	
OC[C@H]1O[C@@H](n2cnc3c(NC4CCCC4)ncnc32)[C@H](O)[C@@H]1O	-0.74% (inactive)	
O=Nc1ccc2oc(=O)ccc2c1	0.264% (inactive)	
Cc1cc(NC2CCCCC2)nc(-n2nc(C)cc2C)n1	5.82% (inactive)	
Cn1c(=O)c2[nH]c(-c3ccccc3)nc2n(C)c1=O	-1.22% (inactive)	
CC(=O)N[C@H](C(=O)O)C(C)(C)SN=O	-0.846% (inactive)	
CCCn1c(=O)c2[nH]c(-c3ccc(OCC(=O)NCCN)cc3)nc2n(CCC)c1=O	-0.899% (inactive)	
Clc1ccc(N2CCN(Cc3c[nH]c4ncccc34)CC2)cc1	2.22% (inactive)	
COc1ccc(/C=C/C(=O)Nc2ccccc2C(=O)O)cc1OC	-0.529% (inactive)	
OC[C@H]1O[C@@H](n2cnc3c(Nc4ccccc4)ncnc32)[C@H](O)[C@@H]1O	-1.16% (inactive)	
NC(=S)NCCC[C@H](N)C(=O)O	-0.582% (inactive)	
N=c1ccn2c(n1)O[C@H]1[C@H](O)[C@@H](CO)O[C@H]12	-1.32% (inactive)	
Fc1cccc(/C=N/N=C/c2cccc(F)c2)c1	1.96% (inactive)	
C=CC(N)CCC(=O)O (stereo not given)	0.317% (inactive)	
N#C/C(=C\c1ccc(O)c(O)c1)C(=O)NCc1ccccc1	9.68% (inactive)	
C=CC(=O)c1ccc(CCCCCC)cc1	1.16% (inactive)	
NCCCCC(=O)O	-0.37% (inactive)	
